# Data: PubChem BioAssay (NCATS)
# Results filed as inconclusive are left out. Active and inactive are the calls of the source. Calls follow the shape of the dose curve; as a rule, active = well fitted inhibition curve with a large enough effect; inconclusive = small, poorly fitted or top-dose-only effect; inactive = flat fitted curve, though single readings scatter.
# System: AS120
# Assay: qHTS profiling for inhibitors of Plasmodium falciparum proliferation (AID 504749);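 also: 0% = DMSO vehicle and full inhibition = artemisinin control; nearly all actives have a fitted effect of over 60% in size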
# Conditions: P. falciparum in erythrocytes, SYBR Green DNA, 72 h; series mostly up to 28.7 µM; activity, negative = inhibition: at the top concentration
# Procedure, shortened: (§1)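 Parasite proliferation within erythrocytes, 72 h exposure. Endpoint: SYBR Green I fluorescence after overnight lysis at room temperature. Controls: 0.29 uM artemisinin, DMSO.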
row,SMILES,"activity, negative = inhibition"
1,CNc1c2c(nn1C)CCCC2,7.35% (inactive)
2,NC(=O)CC[C@@H](N)C(=O)O,10.6% (inactive)
3,Cc1c(C(=O)NCCO)[n+](=O)c2ccccc2n1[O-],10% (inactive)
4,CCCCOC(=O)c1ccc(N)cc1,4.17% (inactive)
5,CCCCCCCC(=O)OCC(O)CO (configuration not stated),3.63% (inactive)
6,CCOc1cc(NC(C)=O)ccc1C(=O)OC,10.2% (inactive)
7,C[C@@H](N)C(=O)O,16.7% (inactive)
8,CC(N)CCCC(C)(C)O (configuration not stated),7.77% (inactive)
9,O=C(O)Cc1ccc(CCNS(=O)(=O)c2ccc(Cl)cc2)cc1,8.38% (inactive)
10,COC(=O)c1cccnc1,3.89% (inactive)
11,O=C(Cn1ccnc1[N+](=O)[O-])NCCO,12% (inactive)
12,Cc1ccc(S(=O)(=O)NC(=O)NC2CCCCC2)cc1,-0.961% (inactive)
13,C[N+](C)(C)CC[N+]1(C)Cc2c(Cl)c(Cl)c(Cl)c(Cl)c2C1,0.885% (inactive)
14,O=C(O)CCC(=O)O,13.7% (inactive)
15,NC(=O)NS(=O)(=O)c1ccc(N)cc1,1.51% (inactive)
16,O=C(/C=C/c1ccccc1)OCc1ccccc1,13.3% (inactive)
17,COc1cc(C(=O)NCCCCCC(=O)O)cc(OC)c1OC,2.36% (inactive)
18,O[C@@H]1CO[C@H]2[C@@H]1OC[C@@H]2O,2.99% (inactive)

row,SMILES,"activity, negative = inhibition"
1,O=C(O)c1ccc(OCCCOc2ccc(C(=O)O)cc2)cc1,0.446% (inactive)
2,CC(=O)NS(=O)(=O)c1ccc(N)cc1,14.1% (inactive)
3,CC(=O)Nc1ccc(C(=O)O)cc1,14.7% (inactive)
4,CC1CCc2cc(F)cc3c(=O)c(C(=O)O)cn1c23 (configuration not stated),-4.19% (inactive)
5,CCc1cccc(CC)c1NC(=O)CN(CC(=O)O)CC(=O)O,16.8% [at 12.8 µM] (inactive)
6,O=c1[nH]c(=O)c2ccccc2o1,2.98% (inactive)
7,CN/C(=C\[N+](=O)[O-])NCCSCc1csc(CN(C)C)n1,-1.57% [at 12.8 µM] (inactive)
8,NS(=O)(=O)c1cc(-c2nn[nH]n2)c(NCc2cccs2)cc1Cl,0.676% (inactive)
9,Cn1c(=O)c2c(ncn2CCO)n(C)c1=O,9.61% (inactive)
10,Nc1ncnc2c1ncn2[C@@H]1O[C@H](COP(=O)(O)O)[C@@H](O)[C@H]1O,-12.1% (inactive)
11,COc1ccc(C(=O)N2CCN(CC(=O)N3CCOCC3)CC2)cc1,8.75% (inactive)
12,C[C@@H]1O[C@@H](OC[C@H]2O[C@@H](Oc3c(-c4ccc(O)c(O)c4)oc4cc(O)cc(O)c4c3=O)[C@H](O)[C@@H](O)[C@@H]2O)[C@H](O)[C@H](O)[C@H]1O,5.56% (inactive)
13,CN1C(C)(C)CCCC1(C)C,-0.508% (inactive)
14,Cc1cccc(C(=O)O)c1O,3.95% (inactive)
15,Cc1cc(NC(=O)C2=C(O)c3ccccc3S(=O)(=O)N2C)no1,3.65% (inactive)
16,NCC1CCC(C(=O)Oc2ccc(CCC(=O)O)cc2)CC1 (configuration not stated),4.17% (inactive)
17,O=C(O)Cn1c(C(=O)Nc2nc(-c3ccccc3Cl)cs2)cc2ccccc21,8% (inactive)
18,CC(=O)Nc1ccc(OCCOCCOc2ccc(NC(C)=O)cc2)cc1,12.6% (inactive)

# System: ATS189
# Assay: as above
# Conditions: P. falciparum in erythrocytes, SYBR Green DNA, 72 h; series mostly up to 28.7 µM; activity, negative = inhibition: at the top concentration
# Procedure, shortened: as §1
row,SMILES,"activity, negative = inhibition"
1,CNc1c2c(nn1C)CCCC2,6.55% (inactive)
2,NC(=O)CC[C@@H](N)C(=O)O,10.3% (inactive)
3,Cc1c(C(=O)NCCO)[n+](=O)c2ccccc2n1[O-],4.72% (inactive)
4,CCCCOC(=O)c1ccc(N)cc1,8.9% (inactive)
5,CCCCCCCC(=O)OCC(O)CO (configuration not stated),5.03% (inactive)
6,CCOc1cc(NC(C)=O)ccc1C(=O)OC,13.4% (inactive)
7,C[C@@H](N)C(=O)O,6.58% (inactive)
8,CC(N)CCCC(C)(C)O (configuration not stated),9.29% (inactive)
9,O=C(O)Cc1ccc(CCNS(=O)(=O)c2ccc(Cl)cc2)cc1,-1.85% (inactive)
10,COC(=O)c1cccnc1,3.5% (inactive)
11,O=C(Cn1ccnc1[N+](=O)[O-])NCCO,13.4% (inactive)
12,Cc1ccc(S(=O)(=O)NC(=O)NC2CCCCC2)cc1,11.4% (inactive)
13,C[N+](C)(C)CC[N+]1(C)Cc2c(Cl)c(Cl)c(Cl)c(Cl)c2C1,-0.557% (inactive)
14,O=C(O)CCC(=O)O,4.04% (inactive)
15,NC(=O)NS(=O)(=O)c1ccc(N)cc1,10.2% (inactive)
16,O=C(/C=C/c1ccccc1)OCc1ccccc1,8.35% (inactive)
17,COc1cc(C(=O)NCCCCCC(=O)O)cc(OC)c1OC,5.24% (inactive)
18,O[C@@H]1CO[C@H]2[C@@H]1OC[C@@H]2O,12% (inactive)

row,SMILES,"activity, negative = inhibition"
1,O=C(O)c1ccc(OCCCOc2ccc(C(=O)O)cc2)cc1,6.75% (inactive)
2,CC(=O)NS(=O)(=O)c1ccc(N)cc1,9.82% (inactive)
3,CC(=O)Nc1ccc(C(=O)O)cc1,2.16% (inactive)
4,CC1CCc2cc(F)cc3c(=O)c(C(=O)O)cn1c23 (configuration not stated),1.6% (inactive)
5,CCc1cccc(CC)c1NC(=O)CN(CC(=O)O)CC(=O)O,1.14% [at 12.8 µM] (inactive)
6,O=c1[nH]c(=O)c2ccccc2o1,12.7% (inactive)
7,CN/C(=C\[N+](=O)[O-])NCCSCc1csc(CN(C)C)n1,9.06% [at 12.8 µM] (inactive)
8,NS(=O)(=O)c1cc(-c2nn[nH]n2)c(NCc2cccs2)cc1Cl,5.54% (inactive)
9,Cn1c(=O)c2c(ncn2CCO)n(C)c1=O,12.8% (inactive)
10,Nc1ncnc2c1ncn2[C@@H]1O[C@H](COP(=O)(O)O)[C@@H](O)[C@H]1O,-12.7% (inactive)
11,COc1ccc(C(=O)N2CCN(CC(=O)N3CCOCC3)CC2)cc1,2.68% (inactive)
12,C[C@@H]1O[C@@H](OC[C@H]2O[C@@H](Oc3c(-c4ccc(O)c(O)c4)oc4cc(O)cc(O)c4c3=O)[C@H](O)[C@@H](O)[C@@H]2O)[C@H](O)[C@H](O)[C@H]1O,-13.2% (inactive)
13,CN1C(C)(C)CCCC1(C)C,12.9% (inactive)
14,Cc1cccc(C(=O)O)c1O,14.7% (inactive)
15,Cc1cc(NC(=O)C2=C(O)c3ccccc3S(=O)(=O)N2C)no1,15.8% (inactive)
16,NCC1CCC(C(=O)Oc2ccc(CCC(=O)O)cc2)CC1 (configuration not stated),2.65% (inactive)
17,O=C(O)Cn1c(C(=O)Nc2nc(-c3ccccc3Cl)cs2)cc2ccccc21,4.2% (inactive)
18,CC(=O)Nc1ccc(OCCOCCOc2ccc(NC(C)=O)cc2)cc1,-2.32% (inactive)
